The numbers were not newly measured in PubChem BioAssay AID977611, which cites them from elsewhere.

About 3,900 (100%) of roughly 3,900 compounds were called active. No cut-off is given here; in the data, nearly all actives have Kd up to about 4200 µM. The set was probably picked from earlier hits. The list shows a part of the results. Where a SMILES comes first, the peptide text is derived from it. Non-standard residues stand in square brackets, D forms with d. Square brackets hold non-standard residues; d marks the D form. Residues, ends and D or L forms follow the SMILES beside them. Peptide text beside a SMILES is read from it. [ ]: non-standard residue; d: D form. Orn(CH(NH2)2) = NC(N)NCCC[C@H](N)C(=O)O

This data set can be described thus: PubChem AID 977611. The note with it: PDB protein-ligand complexes, literature Kd.

Consider H-NPGLAYGNPYS-OH, for which the Kd (protein: Galectin-8, PDB entry 4gxl) was 5.2 µM (active).
For the molecule Ac-LPLYTSPSLPNITLGLP-OH, the Kd (protein: Ankyrin Repeat Domains of Human ANKRA2, PDB entry 3v31) was 1.6 µM (active).
In the case of H-PLYTSPSLPNITLGLP-OH, under “protein: DNA-binding protein RFXANK, PDB entry 3uxg”, the Kd was 109 µM (active).
With `CC[C@H](C)[C@H](NC(=O)[C@@H]1CCCN1C(=O)[C@H](CC(C)C)NC(=O)[C@@H](NC(=O)[C@H](CO)NC(=O)CN)[C@@H](C)O)C(=O)N1CCC[C@H]1C(=O)NCC(=O)N[C@H](C(=O)N1CCC[C@H]1C(=O)N1CCC[C@H]1C(=O)N1CCC[C@H]1C(=O)N[C@@H](CC(N)=O)C(=O)N[C@@H](Cc1ccc(O)cc1)C(=O)N[C@@H](CC(=O)O)C(=O)N[C@@H](CO)C(=O)N[C@@H](CC(C)C)C(=O)O)[C@@H](C)O` (H-GSTLPIPGTPPPNYDSL-OH), the Kd (protein: Ubiquitin ligase Nedd4( WW? domain), PDB entry 1i5h) was 53 µM (active).
As to H-TCIYNPLFGS-OH, the Kd (protein: Sorting nexin-17 SNX17, PDB entry 4tkn) is 1.3 µM (active).
Consider `CCC(=O)C(=O)O`, for which the Kd (protein: 4-HYDROXY-2-OXO-HEPTANE-1,7-DIOATE ALDOLASE, PDB entry 4b5t) is 470 µM (active).
Take `CC(=O)N[C@H]1/C(=N/OC(=O)Nc2ccccc2)O[C@H](CO)[C@@H](O)[C@@H]1O`: the Kd was 0.0577 µM (active) (protein: BETA-N-ACETYLHEXOSAMINIDASE, PDB entry 4azb); 0.079 µM (active) (protein: BETA-N-ACETYLHEXOSAMINIDASE, PDB entry 4azg); 0.0356 µM (active) (protein: BETA-N-ACETYLHEXOSAMINIDASE, PDB entry 4azi).
On to `COc1ccc(C[C@H](NC(=O)[C@@H](C)NC(=O)CN2CCOCC2)C(=O)N[C@@H](Cc2ccccc2)[C@@H](O)[C@H](C)CO)cc1`, for which the Kd (protein: yCP, PDB entry 4qlv) is 0.014 µM (active).
For the molecule `CCC[C@H](COc1ccc(-c2nc3ccccc3n2Cc2ccccc2)cc1)n1c(-c2ccccc2)nc2ccccc21`, the Kd (protein: Retinal rod rhodopsin-sensitive cGMP 3',5'-cyclic phosphodiesterase subunit delta, PDB entry 4jvb) was 0.039 µM (active).
For the molecule `CSCC[C@H](NC(=O)[C@H](CCC(=O)O)NC(=O)[C@H](CCCNC(N)N)NC(=O)[C@@H](N)Cc1cnc[nH]1)C(=O)N[C@@H](C)C(=O)N[C@H](C(=O)N[C@@H](CC(=O)O)C(=O)N[C@@H](CS)C(=O)N1CCC[C@H]1C(=O)O)C(C)C` (H-H[Orn(CH(NH2)2)]EMAVDCP-OH), the Kd (protein: Par-6 PDZ domain, PDB entry 1x8s) was 8 µM (active).
In the case of H-GSLLRVQAHIRKKMV-OH, where the note is “protein: Myosin A tail domain interacting protein MTIP-delta60, PDB entry 4r1e”, the dissociation constant Kd was 0.052 µM (active).
Regarding `CC[C@H](C)[C@H](NC(=O)[C@@H]1CCCN1C(=O)[C@H](CCCNC(N)N)NC(=O)[C@@H]1CCCN1C(=O)[C@H](Cc1cnc[nH]1)NC(=O)[C@@H](N)CO)C(=O)N[C@@H](CCCNC(N)N)C(=O)N[C@H](C(=O)O)C(C)C` (H-SHP[Orn(CH(NH2)2)]PI[Orn(CH(NH2)2)]V-OH), the Kd (protein: Chaperone protein DnaK, PDB entry 4ezr) is 6.3 µM (active).
Regarding `C[C@H](NC(=O)CN)C(=O)N[C@@H](Cc1ccccc1)C(=O)N[C@@H](Cc1ccccc1)C(=O)N[C@@H](CO)C(=O)N[C@@H](C)C(=O)N[C@@H](CCCNC(N)N)C(=O)NCC(=O)N[C@@H](Cc1cnc[nH]1)C(=O)N[C@@H](CCCNC(N)N)C(=O)N1CCC[C@H]1C(=O)O` (H-GAFFSA[Orn(CH(NH2)2)]GH[Orn(CH(NH2)2)]P-OH), the Kd (protein: fibrinogen-binding protein SdrG, PDB entry 1r17) was 0.379 µM (active).
For `CSCC[C@H](NC(=O)[C@H](Cc1cnc[nH]1)NC(=O)[C@@H](NC(=O)[C@H](CCCCN)NC(=O)[C@H](C)NC(=O)[C@H](CO)NC(=O)[C@H](C)NC(=O)[C@@H](N)CCCNC(N)N)[C@@H](C)O)C(=O)N[C@@H](Cc1ccc(O)cc1)C(=O)N1CCC[C@H]1C(=O)N[C@H](C(=O)N[C@@H](CCCNC(N)N)C(=O)N[C@@H](CC(N)=O)C(=O)N[C@@H](Cc1ccc(O)cc1)C(=O)N[C@@H](CO)C(=O)N1CCC[C@H]1C(=O)O)C(C)C` (H-[Orn(CH(NH2)2)]ASAKTHMYPV[Orn(CH(NH2)2)]NYSP-OH), for the setting “protein: ezrinradixinmoesin (ERM) proteins, PDB entry 2emt”, the dissociation constant (Kd) is 0.201 µM (active).
Take `CC(C)C[C@H](NC(=O)[C@H](CCC(=O)O)NC(=O)[C@@H](N)CCCNC(N)N)C(=O)N[C@@H](CC(C)C)C(=O)N1CCC[C@H]1C(=O)N[C@@H](CCC(=O)O)C(=O)N[C@@H](CC(C)C)C(=O)N1CCC[C@H]1C(=O)N[C@@H](Cc1cnc[nH]1)C(=O)N1CCC[C@H]1C(=O)N1CCC[C@H]1C=O` (H-[Orn(CH(NH2)2)]ELLPELPHPP-aldehyde): the Kd (protein: MIT domain of Saci1372 (Vps4), PDB entry 2w2u) is 35 µM (active).
Take `CC[C@H](C)[C@H](NC(=O)[C@H](CO)NC(=O)[C@H](CCCNC(N)N)NC(=O)CNC(=O)[C@H](C)NC(=O)[C@H](CCC(=O)O)NC(=O)[C@H](CCCCN)NC(=O)[C@@H](NC(=O)[C@@H](NC(=O)[C@H](C)NC(=O)[C@@H](NC(=O)[C@H](CC(C)C)NC(=O)[C@H](CO)NC(=O)CN)C(C)C)[C@@H](C)O)C(C)C)C(=O)N[C@@H](Cc1cnc[nH]1)C(=O)N[C@@H](CCC(=O)O)C(=O)N[C@H](C(=O)N1CCC[C@H]1C(=O)N[C@@H](CCCNC(N)N)C(=O)O)[C@@H](C)CC` (H-GSLVATVKEAG[Orn(CH(NH2)2)]SIHEIP[Orn(CH(NH2)2)]-OH): where the note is “protein: the BTB domain from B-cell lymphoma 6 protein(BCL6), PDB entry 1r2b”, the Kd was 11.4 µM (active).
Take `CSCC[C@H](NC(=O)[C@H](CCCCN)NC(=O)[C@@H](NC(=O)[C@H](Cc1ccc(O)cc1)NC(=O)[C@@H](NC(=O)CNC(=O)[C@@H](NC(=O)[C@@H](N)[C@@H](C)O)[C@@H](C)O)C(C)C)C(C)C)C(=O)N1CCC[C@H]1C(=O)N1CCC[C@H]1C(=O)O` (H-TTGVYVKMPP-OH): the Kd (protein: AP50, PDB entry 1h6e) was 0.7 µM (active).

Broadly, the Kd is the free concentration of one partner at which half of the binding sites on the other are occupied at equilibrium, for simple one-to-one binding.
